In ChEMBL document CHEMBL2218924, “A broad activity screen in support of a chemogenomic map for kinase signalling research and drug discovery” (Biochem J, 2013) one finds residual activity data, which are given here for three compounds.

Experiment [1] addresses T1, Muscle, skeletal receptor tyrosine-protein kinase (Homo sapiens) (UniProt O15146).
T1 sequence (whole entry): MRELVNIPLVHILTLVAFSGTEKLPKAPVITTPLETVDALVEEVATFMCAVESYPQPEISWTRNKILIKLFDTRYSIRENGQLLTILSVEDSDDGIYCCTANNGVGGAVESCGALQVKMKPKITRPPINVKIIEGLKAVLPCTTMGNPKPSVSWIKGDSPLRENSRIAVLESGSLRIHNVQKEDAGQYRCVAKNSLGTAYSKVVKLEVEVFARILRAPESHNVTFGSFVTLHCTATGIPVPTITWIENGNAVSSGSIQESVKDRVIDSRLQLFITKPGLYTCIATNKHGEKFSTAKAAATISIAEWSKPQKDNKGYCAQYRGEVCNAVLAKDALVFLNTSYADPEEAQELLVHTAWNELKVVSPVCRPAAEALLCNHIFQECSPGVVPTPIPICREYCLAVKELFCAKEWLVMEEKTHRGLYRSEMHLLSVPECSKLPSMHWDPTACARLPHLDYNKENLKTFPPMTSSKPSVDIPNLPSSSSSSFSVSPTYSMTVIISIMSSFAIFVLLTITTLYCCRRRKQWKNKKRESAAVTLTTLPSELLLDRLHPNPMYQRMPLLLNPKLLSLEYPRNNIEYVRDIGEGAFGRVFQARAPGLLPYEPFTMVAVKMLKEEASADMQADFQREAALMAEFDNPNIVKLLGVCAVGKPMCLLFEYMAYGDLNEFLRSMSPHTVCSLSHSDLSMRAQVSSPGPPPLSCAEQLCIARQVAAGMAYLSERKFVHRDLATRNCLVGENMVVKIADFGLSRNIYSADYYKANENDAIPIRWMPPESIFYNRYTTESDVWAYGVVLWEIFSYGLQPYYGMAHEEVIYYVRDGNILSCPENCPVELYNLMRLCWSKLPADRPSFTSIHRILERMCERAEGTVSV
Conditions: at 1 µM.

Experiment [2] deals with T1, Muscle, skeletal receptor tyrosine-protein kinase (Homo sapiens). Conditions: at 10 µM.
The target of experiment [3] is T2, Serine/threonine-protein kinase Nek11 (Homo sapiens) (UniProt Q8NG66).
T2 sequence (whole entry): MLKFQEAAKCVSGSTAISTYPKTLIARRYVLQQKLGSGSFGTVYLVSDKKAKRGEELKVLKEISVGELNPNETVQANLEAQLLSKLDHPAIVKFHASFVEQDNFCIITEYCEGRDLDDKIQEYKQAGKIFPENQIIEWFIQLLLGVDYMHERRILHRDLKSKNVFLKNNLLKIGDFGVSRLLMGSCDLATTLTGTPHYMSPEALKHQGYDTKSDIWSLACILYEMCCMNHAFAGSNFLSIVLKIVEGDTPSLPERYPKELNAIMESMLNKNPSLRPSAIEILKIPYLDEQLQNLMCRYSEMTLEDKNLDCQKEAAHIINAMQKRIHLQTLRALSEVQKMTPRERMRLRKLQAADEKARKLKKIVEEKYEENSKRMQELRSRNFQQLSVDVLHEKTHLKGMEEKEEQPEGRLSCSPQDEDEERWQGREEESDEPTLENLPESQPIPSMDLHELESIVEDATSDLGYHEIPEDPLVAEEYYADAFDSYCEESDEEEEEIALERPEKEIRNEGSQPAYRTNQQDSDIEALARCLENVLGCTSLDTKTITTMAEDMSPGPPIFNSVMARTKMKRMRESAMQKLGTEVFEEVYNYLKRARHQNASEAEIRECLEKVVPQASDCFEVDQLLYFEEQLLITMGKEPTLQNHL
To be noted: at 1 µM.

In experiment [4] the target is T2, Serine/threonine-protein kinase Nek11 (Homo sapiens). Conditions: at 10 µM.
For experiment [5], the target named is T3, Serine/threonine-protein kinase Nek2 (Homo sapiens) (UniProt P51955).
T3 sequence (whole entry): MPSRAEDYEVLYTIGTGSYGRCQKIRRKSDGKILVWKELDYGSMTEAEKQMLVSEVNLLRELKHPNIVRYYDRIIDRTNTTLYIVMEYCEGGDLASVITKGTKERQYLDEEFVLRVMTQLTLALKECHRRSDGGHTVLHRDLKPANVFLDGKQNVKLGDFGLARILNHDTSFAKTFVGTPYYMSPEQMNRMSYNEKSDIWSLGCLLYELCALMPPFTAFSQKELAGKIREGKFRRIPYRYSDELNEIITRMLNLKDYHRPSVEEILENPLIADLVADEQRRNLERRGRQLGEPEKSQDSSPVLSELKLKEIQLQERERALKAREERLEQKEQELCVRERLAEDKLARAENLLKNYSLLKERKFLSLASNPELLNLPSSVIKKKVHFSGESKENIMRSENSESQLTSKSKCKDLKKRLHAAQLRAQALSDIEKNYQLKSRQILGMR
Conditions: at 1 µM.

For experiment [6], the target named is T3, Serine/threonine-protein kinase Nek2 (Homo sapiens). To be noted: at 10 µM.
The target in experiment [7] is T4, Serine/threonine-protein kinase Nek3 (Homo sapiens) (UniProt P51956).
T4 sequence (whole entry): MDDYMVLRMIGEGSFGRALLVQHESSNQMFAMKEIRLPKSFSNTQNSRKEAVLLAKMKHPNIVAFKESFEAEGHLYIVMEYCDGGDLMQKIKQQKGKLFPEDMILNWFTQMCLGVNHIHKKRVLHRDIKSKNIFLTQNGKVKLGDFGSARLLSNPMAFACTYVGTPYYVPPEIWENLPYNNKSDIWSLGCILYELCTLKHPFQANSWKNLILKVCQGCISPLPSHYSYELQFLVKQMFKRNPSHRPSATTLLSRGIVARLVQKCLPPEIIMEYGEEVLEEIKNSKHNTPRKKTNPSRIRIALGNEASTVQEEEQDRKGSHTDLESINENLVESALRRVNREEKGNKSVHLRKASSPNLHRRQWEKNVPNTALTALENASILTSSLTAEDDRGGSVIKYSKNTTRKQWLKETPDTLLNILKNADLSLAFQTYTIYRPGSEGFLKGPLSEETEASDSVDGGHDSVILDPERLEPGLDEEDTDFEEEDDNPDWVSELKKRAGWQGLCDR
Conditions: at 1 µM.

In experiment [8] the target is T4, Serine/threonine-protein kinase Nek3 (Homo sapiens). To be noted: at 10 µM.
For experiment [9], the target named is Serine/threonine-protein kinase tousled-like 2 (Homo sapiens) (UniProt Q86UE8). Conditions: at 1 µM.
For experiment [10] the target is unchanged. To be noted: at 10 µM.
The target of experiment [11] is T5, Testis-specific serine/threonine-protein kinase 1 (Homo sapiens) (UniProt Q9BXA7).
T5 sequence (whole entry): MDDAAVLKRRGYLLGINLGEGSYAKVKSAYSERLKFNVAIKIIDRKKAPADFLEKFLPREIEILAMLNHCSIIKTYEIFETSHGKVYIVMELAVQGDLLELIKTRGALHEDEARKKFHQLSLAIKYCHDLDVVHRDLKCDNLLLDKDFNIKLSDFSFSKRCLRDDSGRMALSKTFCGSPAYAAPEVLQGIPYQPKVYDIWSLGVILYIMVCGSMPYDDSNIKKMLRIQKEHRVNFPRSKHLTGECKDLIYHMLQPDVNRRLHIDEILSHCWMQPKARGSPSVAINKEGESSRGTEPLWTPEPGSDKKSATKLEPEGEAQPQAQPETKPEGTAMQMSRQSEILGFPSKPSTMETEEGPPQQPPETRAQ
Conditions: at 1 µM.

Experiment [12] concerns the target T5, Testis-specific serine/threonine-protein kinase 1 (Homo sapiens). To be noted: at 10 µM.
The target of experiment [13] is T6, Testis-specific serine/threonine-protein kinase 2 (Homo sapiens) (UniProt Q96PF2).
T6 sequence (whole entry): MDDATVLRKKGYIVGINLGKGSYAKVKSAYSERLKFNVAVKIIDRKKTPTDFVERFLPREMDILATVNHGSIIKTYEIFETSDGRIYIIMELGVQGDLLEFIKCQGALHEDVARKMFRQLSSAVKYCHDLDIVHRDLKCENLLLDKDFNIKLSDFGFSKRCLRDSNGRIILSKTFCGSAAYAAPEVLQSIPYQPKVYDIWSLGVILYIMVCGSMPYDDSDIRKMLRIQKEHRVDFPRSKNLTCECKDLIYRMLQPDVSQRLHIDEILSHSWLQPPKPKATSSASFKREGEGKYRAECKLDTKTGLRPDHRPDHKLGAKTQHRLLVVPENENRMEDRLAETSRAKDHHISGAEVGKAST
To be noted: at 10 µM.

Experiment [14] deals with T7, Tyrosine-protein kinase Tec (Homo sapiens) (UniProt P42680).
T7 sequence (whole entry): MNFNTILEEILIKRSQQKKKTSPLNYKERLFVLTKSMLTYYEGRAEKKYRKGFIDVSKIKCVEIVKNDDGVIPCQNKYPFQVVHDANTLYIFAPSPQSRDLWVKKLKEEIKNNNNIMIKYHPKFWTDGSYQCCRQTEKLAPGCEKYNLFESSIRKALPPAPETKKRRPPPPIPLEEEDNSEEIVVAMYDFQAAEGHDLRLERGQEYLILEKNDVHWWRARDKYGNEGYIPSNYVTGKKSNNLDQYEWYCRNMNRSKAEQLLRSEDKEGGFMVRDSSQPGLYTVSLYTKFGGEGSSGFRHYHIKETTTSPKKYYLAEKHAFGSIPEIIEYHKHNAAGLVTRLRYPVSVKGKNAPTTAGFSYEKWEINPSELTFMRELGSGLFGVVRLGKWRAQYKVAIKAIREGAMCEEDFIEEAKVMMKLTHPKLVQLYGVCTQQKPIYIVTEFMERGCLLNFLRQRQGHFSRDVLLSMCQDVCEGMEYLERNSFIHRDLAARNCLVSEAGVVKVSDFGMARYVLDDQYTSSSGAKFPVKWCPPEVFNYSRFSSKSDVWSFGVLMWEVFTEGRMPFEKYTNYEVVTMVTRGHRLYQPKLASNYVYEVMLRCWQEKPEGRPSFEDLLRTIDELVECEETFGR
Conditions: at 1 µM.

Experiment [15] concerns the target T7, Tyrosine-protein kinase Tec (Homo sapiens). To be noted: at 10 µM.
Experiment [16] deals with Angiopoietin-1 receptor (Homo sapiens) (UniProt Q02763). To be noted: at 1 µM.
Experiment [17] shares this target. To be noted: at 10 µM.
Experiment [18] has as its target High affinity nerve growth factor receptor (Homo sapiens) (UniProt P04629). To be noted: at 1 µM.
Experiment [19] has the same target. Conditions: at 10 µM.
For experiment [20], the target named is BDNF/NT-3 growth factors receptor (Homo sapiens) (UniProt Q16620). To be noted: at 1 µM.
BDNF/NT-3 growth factors receptor (Homo sapiens), sequence (Q16620 32-822 limits assumed): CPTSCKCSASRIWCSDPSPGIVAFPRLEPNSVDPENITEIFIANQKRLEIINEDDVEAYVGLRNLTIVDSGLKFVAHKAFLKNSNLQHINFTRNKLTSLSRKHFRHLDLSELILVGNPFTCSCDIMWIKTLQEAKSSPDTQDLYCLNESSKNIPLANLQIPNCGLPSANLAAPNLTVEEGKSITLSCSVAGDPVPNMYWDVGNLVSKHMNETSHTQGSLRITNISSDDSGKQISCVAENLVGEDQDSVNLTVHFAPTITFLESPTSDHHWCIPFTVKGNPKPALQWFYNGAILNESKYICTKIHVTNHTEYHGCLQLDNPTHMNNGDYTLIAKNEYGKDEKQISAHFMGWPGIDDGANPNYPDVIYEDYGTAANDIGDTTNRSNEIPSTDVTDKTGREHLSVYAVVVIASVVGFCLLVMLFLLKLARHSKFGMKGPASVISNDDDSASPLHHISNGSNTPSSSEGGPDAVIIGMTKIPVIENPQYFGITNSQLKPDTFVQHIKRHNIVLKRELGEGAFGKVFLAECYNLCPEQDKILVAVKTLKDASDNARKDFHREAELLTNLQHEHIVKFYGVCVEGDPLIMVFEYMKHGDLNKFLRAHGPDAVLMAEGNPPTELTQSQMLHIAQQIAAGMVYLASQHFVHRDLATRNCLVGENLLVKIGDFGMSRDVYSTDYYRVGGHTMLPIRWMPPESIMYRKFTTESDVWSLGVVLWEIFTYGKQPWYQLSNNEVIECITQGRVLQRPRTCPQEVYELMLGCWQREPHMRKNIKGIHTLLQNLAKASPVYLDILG

Angiopoietin-1 receptor (Homo sapiens), sequence (Q02763 whole entry): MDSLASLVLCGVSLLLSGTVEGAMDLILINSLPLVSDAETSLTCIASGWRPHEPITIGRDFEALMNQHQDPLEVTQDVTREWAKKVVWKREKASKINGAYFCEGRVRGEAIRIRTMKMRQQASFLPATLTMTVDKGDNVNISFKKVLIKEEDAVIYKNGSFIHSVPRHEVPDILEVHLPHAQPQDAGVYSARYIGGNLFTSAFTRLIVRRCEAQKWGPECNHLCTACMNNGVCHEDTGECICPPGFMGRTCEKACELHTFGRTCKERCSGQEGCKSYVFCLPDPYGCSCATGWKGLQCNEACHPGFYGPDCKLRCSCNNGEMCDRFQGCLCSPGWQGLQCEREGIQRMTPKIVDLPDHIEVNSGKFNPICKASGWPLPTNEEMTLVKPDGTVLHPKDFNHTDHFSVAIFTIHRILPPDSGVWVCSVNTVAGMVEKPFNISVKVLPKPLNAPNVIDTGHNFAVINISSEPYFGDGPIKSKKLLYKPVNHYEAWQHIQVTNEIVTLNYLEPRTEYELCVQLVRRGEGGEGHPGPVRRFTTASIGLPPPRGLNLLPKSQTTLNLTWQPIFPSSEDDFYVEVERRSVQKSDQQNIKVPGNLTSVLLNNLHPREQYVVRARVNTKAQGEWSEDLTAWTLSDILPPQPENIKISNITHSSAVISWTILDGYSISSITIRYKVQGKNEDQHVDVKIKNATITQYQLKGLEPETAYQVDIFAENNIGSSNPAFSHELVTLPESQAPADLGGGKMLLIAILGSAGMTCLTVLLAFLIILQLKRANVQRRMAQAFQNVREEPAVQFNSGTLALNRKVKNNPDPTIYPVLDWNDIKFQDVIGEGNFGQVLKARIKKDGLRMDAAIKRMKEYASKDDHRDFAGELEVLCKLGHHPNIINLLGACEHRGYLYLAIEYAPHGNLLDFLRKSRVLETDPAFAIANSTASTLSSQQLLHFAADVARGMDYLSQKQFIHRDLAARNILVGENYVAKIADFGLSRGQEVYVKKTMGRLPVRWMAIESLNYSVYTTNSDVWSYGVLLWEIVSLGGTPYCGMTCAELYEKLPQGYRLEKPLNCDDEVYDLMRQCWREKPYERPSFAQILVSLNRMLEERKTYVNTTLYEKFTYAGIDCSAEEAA
Serine/threonine-protein kinase tousled-like 2 (Homo sapiens), sequence (Q86UE8 whole entry, looked up): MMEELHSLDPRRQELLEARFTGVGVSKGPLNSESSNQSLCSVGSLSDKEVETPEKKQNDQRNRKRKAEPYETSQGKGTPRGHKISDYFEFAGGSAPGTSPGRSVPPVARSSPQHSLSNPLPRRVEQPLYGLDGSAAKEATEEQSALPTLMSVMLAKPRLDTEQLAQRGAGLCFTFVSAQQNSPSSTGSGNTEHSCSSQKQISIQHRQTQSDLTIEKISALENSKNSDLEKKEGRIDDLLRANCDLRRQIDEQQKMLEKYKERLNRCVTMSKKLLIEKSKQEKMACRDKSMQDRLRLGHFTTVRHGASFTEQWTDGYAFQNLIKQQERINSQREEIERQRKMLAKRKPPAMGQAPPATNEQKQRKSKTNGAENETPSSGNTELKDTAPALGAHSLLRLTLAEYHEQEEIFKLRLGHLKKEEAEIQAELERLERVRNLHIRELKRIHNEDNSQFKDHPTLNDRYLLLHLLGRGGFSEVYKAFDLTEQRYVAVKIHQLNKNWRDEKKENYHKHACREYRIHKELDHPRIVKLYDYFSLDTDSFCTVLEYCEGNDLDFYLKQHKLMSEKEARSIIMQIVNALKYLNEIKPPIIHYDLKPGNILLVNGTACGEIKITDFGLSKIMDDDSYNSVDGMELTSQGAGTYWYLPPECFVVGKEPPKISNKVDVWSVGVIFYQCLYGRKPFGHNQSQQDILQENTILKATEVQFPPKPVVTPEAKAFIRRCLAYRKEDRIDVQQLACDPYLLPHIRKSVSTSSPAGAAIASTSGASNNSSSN
High affinity nerve growth factor receptor (Homo sapiens), sequence (P04629 33-796 limits assumed): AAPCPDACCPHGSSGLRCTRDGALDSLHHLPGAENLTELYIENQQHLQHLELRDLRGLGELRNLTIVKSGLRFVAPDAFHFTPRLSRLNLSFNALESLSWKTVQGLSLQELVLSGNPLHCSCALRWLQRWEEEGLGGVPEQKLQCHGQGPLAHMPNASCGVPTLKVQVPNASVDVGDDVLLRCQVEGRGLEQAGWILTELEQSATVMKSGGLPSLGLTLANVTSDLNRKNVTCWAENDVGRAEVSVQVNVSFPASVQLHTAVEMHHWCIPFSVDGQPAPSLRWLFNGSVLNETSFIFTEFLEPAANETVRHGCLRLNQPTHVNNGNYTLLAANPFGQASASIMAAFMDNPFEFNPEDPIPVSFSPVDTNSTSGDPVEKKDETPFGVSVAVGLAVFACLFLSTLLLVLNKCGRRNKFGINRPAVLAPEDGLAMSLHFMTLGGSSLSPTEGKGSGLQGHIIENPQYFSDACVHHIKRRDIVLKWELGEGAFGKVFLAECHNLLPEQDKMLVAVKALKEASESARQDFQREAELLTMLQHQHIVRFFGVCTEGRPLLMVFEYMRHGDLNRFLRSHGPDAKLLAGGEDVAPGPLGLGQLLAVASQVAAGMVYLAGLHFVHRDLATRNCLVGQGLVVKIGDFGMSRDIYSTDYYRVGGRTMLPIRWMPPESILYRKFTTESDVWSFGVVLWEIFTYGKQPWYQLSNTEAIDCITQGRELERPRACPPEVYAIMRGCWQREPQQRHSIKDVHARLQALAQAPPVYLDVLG

Turning to `CC#CC(=O)Nc1cc2c(Nc3ccc(F)c(Cl)c3)ncnc2cn1`, the residual activity turned out to be 100% in experiment [1]; 84% in experiment [2]; 70% in [3]; 99% in experiment [4]; 73% in [5]; 95% in [6]. The residual activity is 107% in experiment [7]; 84% in experiment [8]; 102% in experiment [9]; 87% in experiment [10]; 98% in experiment [11]; 81% in experiment [12]. Moreover, the residual activity in experiment [13] came to 82%; in experiment [14], 62%; in experiment [15], 70%; in [16] it was 52%; in experiment [17] it was 57%; in experiment [18], 91%. Also, the residual activity in experiment [19] is 111%; in experiment [20], 110%.

In the case of `COc1cc2ncnc(Nc3ccc(Oc4ccccc4)cc3)c2cc1OC`, the residual activity in experiment [1] was 71%; in [2], 73%; in [3], 100%; in experiment [4] it was 105%; in [5], 92%; in experiment [6], 96%. Besides, the residual activity is 106% in experiment [7]; 97% in [8]; 106% in experiment [9]; 98% in experiment [10]; 95% in [11]; 93% in [12]. The residual activity in [13] was found to be 111%; in experiment [14] it was 40%; in experiment [15], 10%; in experiment [18] it was 135%; in experiment [19] it was 82%; in experiment [20], 102%.

As for `O=C(Nc1cccc(Nc2cc(Nc3cccc(C(F)(F)F)c3)ncn2)c1)C1CC1`, the residual activity worked out at 96% in experiment [1]; 48% in experiment [2]; 117% in experiment [3]; 103% in experiment [4]; 73% in [5]; 96% in experiment [6]. Also, the residual activity in experiment [7] was determined as 95%; in experiment [8], 63%; in experiment [9], 102%; in experiment [10], 97%; in experiment [11] it was 101%; in experiment [12] it was 87%. Further, the residual activity was found to be 77% in [13]; 96% in experiment [14]; 27% in experiment [15]; 60% in experiment [16]; 70% in [17]; 68% in [18]. In addition, the residual activity in experiment [19] worked out at 9%; in [20] it was 76%.

As a reminder, the residual activity is the signal under treatment as a percentage of the control signal.
